# Assay results from PubChem BioAssay (NCI).
# This is part of a sample that, as a whole, favours compounds with a hit. Of some 83,000 tested, about 20% had one in any assay.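 Cells were grown in 96-well plates and exposed to the test compound at a single concentration for 48 hours; results are reported as percent growth, with values below 10 considered active.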 Calls of active or inactive are those of the source.
# System: MDA-MB-468 breast
# Assay: NCI-60 one-dose screen, 48 h (100 = growth as untreated, 0 = no growth, -100 = all killed)
# Conditions: 10 µM unless noted
row,Compound,growth
1,NC(=N\N=C/c1ccccc1[N+](=O)[O-])/C(N)=N\N=C/c1ccccc1[N+](=O)[O-],101% (inactive)
2,CCCCCCCCCCCCCCn1c2ccccc2c2c3c(c4c5cc(OC)ccc5oc4c21)C(=O)NC3=O,106% (inactive)
3,CCCCCn1sc(=O)n(Cc2ccc(CNC(=O)OCc3ccc4cccc(O)c4n3)cc2)c1=O,-48.1% (active)
4,CCN1CCN(c2cc(-c3cn[nH]c3-c3cc(C)cc(OC)c3)nc(-c3cccnc3)n2)CC1,54.3% (inactive)
5,O=[N+]([O-])c1cc2c(cc1Br)C1C(C3C2C(Cl)(Cl)C(Cl)=C(Cl)C3(Cl)Cl)C(Cl)(Cl)C(Cl)=C(Cl)C1(Cl)Cl (stereo not given),95.7% (inactive)
6,COc1cc2cc(Oc3ccc(NC(=O)Nc4cccc(C(F)(F)F)c4)cc3)c(C)nc2cc1OCCN1CCCCC1,-68.7% (active)
7,COc1cc2ncnc(NC3CCC(O)CC3)c2cc1OC (stereo not given),96.7% (inactive)
8,CC1Cc2c(Cl)ncnc2N(C)c2ccccc21 (stereo not given),-31.5% (active)
9,Nc1c(C(=O)Nc2cccc3cnccc23)sc2nc3c(cc12)C(=O)CCC3,47.9% (inactive)
10,COc1cc(NCC(=O)Nc2cc(Nc3ccc(C)cc3)ncn2)c(Cl)c(OC)c1Cl,105% (inactive)
11,C[C@@H](O)[C@H]1C(=O)N2C(C(=O)O)=C(SCCN=CN)C[C@H]12,-48.1% (active)
12,Oc1c(Cl)cc(Cl)cc1C(c1cc(Cl)cc(Cl)c1O)C(Cl)(Cl)Cl,-30.5% (active)
13,COc1ccc2c(c1)c(-c1noc(C(=O)c3cn(C)c4ncc(Br)cc34)n1)cn2C,76.1% (inactive)
14,CCNc1nc(-c2ccc(Cl)c(OC)c2)c(-c2ccnc(NCCCNS(=O)(=O)c3ccc(Cl)cc3)n2)s1,63.3% (inactive)
15,COc1cc(CCCO)c(OC)c(OC)c1OC,104% (inactive)
16,O=C(Nc1ccccc1)c1cc2ccccc2s1,89.1% (inactive)
17,NNC(=O)C1CC2c3ccccc3C1c1ccccc12 (stereo not given),112% (inactive)
18,CNC(=O)c1cc(Oc2ccc3c(c2)sc2nc(-c4ccc(N(C)C)cc4)cn23)ccn1,36.5% (inactive)
19,COC(=O)Nc1cccc(Cl)c1OC,90.1% (inactive)
20,CCNCCNc1cc(-c2ccc(C(=O)OC)cc2)c(C#N)c2nc3ccccc3n12,31.4% (inactive)

row,Compound,growth
1,CCOC(=O)c1c(NC(=O)CSc2n[nH]c3nc4ccccc4n23)sc(CC)c1C,68.6% (inactive)
2,c1ccc(CNc2nc(Nc3ccc(-c4nc5ccccc5[nH]4)cc3)c3cn[nH]c3n2)cc1,-22% (active)
3,CC(=O)OC[C@]12CC[C@@H]([C@@H](C)C(N)=O)[C@@H]1[C@H]1CC[C@@H]3[C@@]4(C)CC[C@H](OC(C)=O)C(C)(C)[C@@H]4CC[C@@]3(C)[C@]1(C)CC2,-40.4% [100 µM] (active)
4,Cc1nn(-c2ccc(Cl)cc2)c2nc3c(nc12)C(=O)c1ccccc1-3,49.2% (inactive)
5,CCCCOP(=O)(OCCCC)C(C(=O)OCC)C(CC(=O)OCC)C(=O)OCC (stereo not given),124% (inactive)
6,O=S(c1ccccc1)c1ccc2nnnn2n1 (stereo not given),112% (inactive)
7,O=C(Nc1ccc(-n2cc(-c3ccncc3)c(-c3ccc(Cl)c(O)c3)n2)cc1)c1cc(C(F)(F)F)cc(C(F)(F)F)c1,71.9% (inactive)
8,CCCCCCCCCCCCCCCCCCOP(=O)(O)O,108% (inactive)
9,O=C(Cn1nnc2ccccc21)N/N=C/c1ccccc1F,90.8% (inactive)
10,C[C@H]1[C@H](C)CC[C@]2(CO)CC[C@]3(C)C(=CC[C@@H]4[C@@]5(C)CCCNC(C)(C)[C@@H]5CC[C@]43C)[C@H]12,-78.6% (active)
11,C=C1C(=O)O[C@H]2[C@H]1CC/C(COC(=O)NCc1ccc(Cn3c(=O)sn(CCI)c3=O)cc1)=C\CC[C@@]1(C)O[C@@H]21,-37.1% (active)
12,C#Cc1cccc(Nc2nc(C)nc3cc(NC(=O)CCl)ccc23)c1,-78.5% (active)
13,COc1cccc(C2C3=C(COC3=O)N(CCO)c3cc4c(cc32)CCC4)c1 (stereo not given),-51.6% (active)
14,CC(=O)Oc1ccccc1C(=O)N(Cc1ccc2c(Cl)cc(Cl)c(O)c2n1)c1ccccc1,40.9% (inactive)
15,Oc1ccc2ccccc2c1N=Nc1nccs1,-48.6% (active)
16,O=C(C[C@@]1(O)C(=O)Nc2c(Cl)ccc(Cl)c21)c1ccc(C2CC2)cc1,-4.24% (active)
17,c1ccc(-c2ccc3ccccc3c2)cc1,91.8% (inactive)
18,O=Cc1[nH]c(Sc2ccccc2)c2ccccc12,47.7% (inactive)
19,C=CCCCOC1[C@H](OCc2ccccc2)C(OCc2ccccc2)C(OC)O[C@@H]1CNC(=O)c1cccc(I)c1 (stereo not given in full),24.8% (inactive)
20,CC(C)n1nc(C#Cc2cccc(NC(=O)c3cccc(C(F)(F)F)c3)c2)c2c(N)ncnc21,8.73% (active)
